Results filed as inconclusive are left out. Active and inactive are the calls of the source. Rule for the calls: active = hit-call score of the fitted dose curve at least 0.9, where 1 is the maximum; inconclusive = response in the unintended direction; inactive = score below 0.9.

A word on the AC50: it is the midpoint of the concentration-response curve, whichever way the signal moves.

The experiment is described as follows: Tanguay_ZF_120hpf_PE_legacy: (Legacy) Oregon State University Tanguay Lab 120 Hour Post-fertilization zebrafish Assay for Pericardial Edema (AID 2283640).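 For AC50: potency for increased incidence of pericardial edema versus DMSO baseline.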 How it is done: Tanguay_ZF_120hpf_legacy is a whole embryo, multiplexed endpoint assay using zebrafish larvae exposed for 120 hours post fertilization on a 96-well plate.Tanguay_ZF_120hpf_PE_legacy is one of one assay component(s) measured or calculated from the Tanguay_ZF_120hpf_legacy assay. It is designed to make measurements of zebrafish development as detected with brightfield microscopy of developing zebrafish embryos.Data from the assay component Tanguay_ZF_120hpf_PE_legacy was analyzed into 1 assay endpoints. This assay endpoint, Tanguay_ZF_120hpf_PE_legacy, was analyzed in the positive analysis fitting direction relative to DMSO as the negative control and baseline of activity. Using a type of morphology reporter, gain-of-signal activity can be used to understand changes in developmentals as they relate to the whole embryo. To generalize the intended target to other relatable targets, this assay endpoint is annotated to the zebrafish development intended target family, where the subfamily is embryonic morphogenesis.
Zebrafish husbandry: Tropical 5D wild-type adult zebrafish were housed in at an approximate density of 1000 per 100 gallon tank at the Sinnhuber Aquatic Research Laboratory, Oregon State University, Corvallis, OR. Each tank was kept at standard laboratory conditions of 28C on a 14-h light/10-h dark photoperiod in fish water consisting of reverse osmosis water supplemented with a commercially available salt (Instant Ocean). Spawning funnels were placed into the tanks the night prior, and embryos were collected and staged. […] Ten microliters of each row of dilution plate 2 was added to 2 exposure plates. The final DMSO concentration used was 0.64% (vol/vol). Thirty-two embryos were also exposed to 5uM trimethyltin chloride (positive control). Plates were sealed to prevent evaporation and foil covered to reduce light exposure and kept in a 28C incubator. Embryos were statically exposed until 120 hpf. At 24 hpf, embryos were assessed for photomotor response using a custom photomotor response analysis tool (PRAT) and for developmental toxicity endpoints (MO24: mortality at 24 hpf, DP: developmental progression, SM: spontaneous movement, and NC: notochord distortion). At 120 hpf, locomotor activity was measured using Viewpoint Zebralab and assessed for 18 endpoints. Zebrafish acquisition and analysis program (ZAAP), a custom program designed to inventory, acquire, and manage zebrafish data, was used to collect developmental endpoints as either present or absent (i.e., binary responses were recorded). If mortality occurred for an embryo (at either 24 or 120 hpf), the non-mortality endpoints were not measured.
As to `Cc1ccc(O)cc1C`, the outcome was inactive.

Consider `O=[N+]([O-])c1ccccc1`, for which the outcome was inactive. With `CSC(C)(C)C=NO`, the result was inactive. For the compound `O=C(O)C(Cl)Cl`, the compound was called inactive. Turning to `Cc1cccc(N)c1`, the compound was called inactive. For the compound `c1cc2c3c(cccc3c1)CC2`, the call was inactive. For the compound `CN(C)C(=O)Cl`, the call was inactive. Consider `ClC(Cl)c1ccccc1`, for which the call was inactive. In the case of `ClC1=C(Cl)C2(Cl)C3C(Cl)C(Cl)CC3C1(Cl)C2(Cl)Cl` (stereo not drawn), the call was inactive. The same measure, in the same setting: to `O=[N+]([O-])c1ccc(Cl)c(Cl)c1` belongs “inactive”. As for `O=P(Oc1ccccc1)(Oc1ccccc1)Oc1ccccc1`, the result was inactive. Turning to `CCOS(=O)(=O)OCC`, the call was inactive.

Turning to `CC(C)(C)c1ccc(O)cc1`, the result was inactive.

In the case of `Nc1cc2c3c(c1)C(c1ccccc1)=N[C@@H](NC(=O)c1cccnc1)C(=O)N3CC2`, the result was inactive. Take `CCCCN(CCCC)N=O`: the outcome was inactive.

In the case of `O=C(O)C1C(C(=O)O)C2(Cl)C(Cl)=C(Cl)C1(Cl)C2(Cl)Cl` (stereo not drawn), the compound was called inactive. Regarding `CCCCc1ccccc1`, the call was inactive. For the compound `CC(C)(C)OOC(C)(C)C`, the result was inactive.

Regarding `OCC1CO1` (stereo not drawn), the compound was classed as inactive. Same read-out and setting: with `Nc1ccc(Cl)cc1` the entry was “inactive”. Regarding `c1ccc2c(c1)Nc1ccccc1S2`, the compound was classed as inactive.

In the case of `Cc1ccc([N+](=O)[O-])cc1C`, the outcome was inactive. Same read-out and setting: to `O=P1(N(CCCl)CCCl)NCCCO1` (stereo not drawn) belongs “inactive”; to `CCC1(c2ccccc2)C(=O)N=C(O)NC1=O` (stereo not drawn), “inactive”.

As to `CCC(C)(C)c1ccc(O)cc1`, the AC50 was 44.5 µM (active).

Regarding `CCOP(=S)(Oc1ccc([N+](=O)[O-])cc1)c1ccccc1` (stereo not drawn), the result was inactive. On the same count and under the same terms, with `CC(Cl)(Cl)C(=O)O` the entry was “inactive”. Regarding `COCCOCCO`, the result was inactive. As to `Cc1ccc(N)cc1N`, the compound was called inactive. In the case of `CC(Cc1ccc(OCC(=O)O)cc1)NCC(O)c1csc(C(F)(F)F)n1` (stereo not drawn), the call was inactive. As to `CCCCCCCc1ccc(O)cc1`, the outcome was inactive. For `CCCN(CCC)c1c([N+](=O)[O-])cc(C(C)C)cc1[N+](=O)[O-]`, the outcome was inactive. With `CCOC(=O)c1ccccc1C(=O)OCC`, the compound was called inactive. As for `CCN(CC)c1ccccc1`, the compound was called inactive.

With `c1ccc(OP(Oc2ccccc2)Oc2ccccc2)cc1`, the outcome was inactive. With `CCOc1ccc(C(C)(C)COCc2cccc(Oc3ccccc3)c2)cc1`, the call was inactive.

Regarding `Nc1ccc2ccccc2c1`, the AC50 is 42 µM (active). For `CCOP(=S)(OCC)SCSCC`, the outcome was inactive.

(Values after PubChem BioAssay (EPA / NIEHS).)
